# PubChem BioAssay
# Unmarked numbers belong to inactive results. For some assays here: Measured potencies and affinities stand elsewhere. Activity calls are given as the source filed them. Unless noted, no rule for the calls is given here.
# Legend:
# [1] = antimalarial activity against Dd2 strain (AID 2302;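 active = growth inhibition above 50% at the single 2 µM test dose, taken to imply half-maximal potency below 2 µM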;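 also: 0% = DMSO untreated growth and 100% = chloroquine plus artemisinin killed control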); conditions: P. falciparum Dd2 in RBCs, LDH growth readout, 72 h; at 2 µM; stronger effect = higher value
# [2] = HepG2 cytotoxicity, primary screen, cytotoxicity control for P. falciparum antimalarial project, cell-based, ATP luminescence (AID 2303;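 active = inhibition above 50%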;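 also: 0% = DMSO wells and 100% = digitonin-killed cells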); conditions: HepG2 viability, 24-48 h, at 10 µM, stronger effect = higher value
# [3] = molecular target: L-lactate dehydrogenase (Plasmodium falciparum (isolate CDC / Honduras)) (UniProt Q27743); assay: PfLDH activity inhibition – cell lysate, 3D7 strain, counter-screen for P. falciparum growth inhibition project (AID 2304);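 also: 0% = vehicle and 100% = reference inhibitor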; conditions: P. falciparum 3D7 crude extract, LDH APAD/NBT absorbance; at 2 µM; stronger effect = higher value
# [4] = inhibition of 3D7 malaria parasite growth – strain 3D7 (AID 2306);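 also: 0% = DMSO wells and 100% = chloroquine plus artemisinin control wells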; conditions: P. falciparum 3D7 erythrocytic growth, LDH absorbance, 72 h; at 2 µM; stronger effect = higher value
# [5] = molecular target: Calcium-dependent protein kinase 1 (Plasmodium falciparum (isolate 3D7)) (UniProt P62344); assay: PfCDPK1 kinase inhibitors, biochemical, TCAMS library (AID 1159585; cut-off not given, nearly all actives have IC50 up to about 0.98 µM;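 also: inhibitors leave more ATP so luminescence rises with inhibition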); conditions: recombinant PfCDPK1, Kinase-Glo ATP depletion luminescence
# [6] = molecular target: Plasmodium falciparum protein kinase 6 (PK6, PF3D7_1337100) (UniProt Q8IDW1); assay: PfPK6 kinase inhibitors, biochemical, TCAMS library (AID 1159586); conditions: recombinant PfPK6, Kinase-Glo ATP depletion luminescence
# [7] = molecular target: Protein kinase 7 (PK7), Plasmodium falciparum 3D7 (PF3D7_0213400) (UniProt Q7YTF7); assay: inhibition of Plasmodium PK7 catalytic activity – biochemical, TCAMS antimalarial set, Kinase-Glo luminescence (AID 1159587); conditions: recombinant PfPK7, Kinase-Glo ATP depletion luminescence
# [8] = molecular target: Calcium-dependent protein kinase 4 (Plasmodium falciparum (isolate 3D7)) (UniProt Q8IBS5); assay: PfCDPK4 kinase inhibitors, biochemical, TCAMS library (AID 1159588; cut-off not given, nearly all actives have IC50 up to about 0.91 µM); conditions: recombinant PfCDPK4, Kinase-Glo ATP depletion luminescence
# Calcium-dependent protein kinase 4 (Plasmodium falciparum (isolate 3D7)), sequence (Q8IBS5 whole entry, looked up): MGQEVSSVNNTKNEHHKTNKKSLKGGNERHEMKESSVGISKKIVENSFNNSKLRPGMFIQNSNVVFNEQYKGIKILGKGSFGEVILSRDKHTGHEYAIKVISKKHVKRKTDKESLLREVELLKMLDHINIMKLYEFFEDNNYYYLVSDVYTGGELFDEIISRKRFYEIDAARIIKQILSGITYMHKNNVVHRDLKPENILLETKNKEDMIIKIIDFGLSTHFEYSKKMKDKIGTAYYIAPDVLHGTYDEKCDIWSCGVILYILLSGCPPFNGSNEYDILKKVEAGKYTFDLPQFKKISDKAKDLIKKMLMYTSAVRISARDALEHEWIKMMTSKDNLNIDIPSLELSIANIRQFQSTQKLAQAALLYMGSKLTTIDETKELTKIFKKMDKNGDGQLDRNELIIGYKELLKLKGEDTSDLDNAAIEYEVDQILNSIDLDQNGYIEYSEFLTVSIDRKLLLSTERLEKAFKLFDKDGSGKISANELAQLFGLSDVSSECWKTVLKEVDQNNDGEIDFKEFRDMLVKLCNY
# Calcium-dependent protein kinase 1 (Plasmodium falciparum (isolate 3D7)), sequence (P62344 whole entry, looked up): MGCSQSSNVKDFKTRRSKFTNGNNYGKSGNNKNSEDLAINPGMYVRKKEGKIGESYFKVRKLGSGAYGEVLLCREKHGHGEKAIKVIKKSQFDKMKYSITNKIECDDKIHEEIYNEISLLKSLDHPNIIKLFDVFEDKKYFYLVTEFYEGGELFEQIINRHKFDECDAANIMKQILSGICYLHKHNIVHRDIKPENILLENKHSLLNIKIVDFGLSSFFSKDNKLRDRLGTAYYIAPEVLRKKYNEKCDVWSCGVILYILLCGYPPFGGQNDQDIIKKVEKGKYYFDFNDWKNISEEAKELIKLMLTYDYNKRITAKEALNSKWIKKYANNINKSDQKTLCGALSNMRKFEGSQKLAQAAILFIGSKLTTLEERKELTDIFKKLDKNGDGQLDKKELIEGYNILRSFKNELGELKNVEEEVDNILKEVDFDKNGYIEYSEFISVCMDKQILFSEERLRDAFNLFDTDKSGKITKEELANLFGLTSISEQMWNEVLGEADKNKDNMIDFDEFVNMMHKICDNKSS
# Plasmodium falciparum protein kinase 6 (PK6, PF3D7_1337100), sequence (Q8IDW1 1-305): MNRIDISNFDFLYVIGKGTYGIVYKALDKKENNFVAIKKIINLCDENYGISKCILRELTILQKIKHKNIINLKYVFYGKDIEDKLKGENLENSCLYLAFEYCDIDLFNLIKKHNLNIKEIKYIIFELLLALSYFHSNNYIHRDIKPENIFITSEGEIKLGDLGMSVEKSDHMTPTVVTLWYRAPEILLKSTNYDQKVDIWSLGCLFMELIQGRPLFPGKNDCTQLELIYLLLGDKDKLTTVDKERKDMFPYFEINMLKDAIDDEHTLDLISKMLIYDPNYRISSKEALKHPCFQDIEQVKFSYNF
# Protein kinase 7 (PK7), Plasmodium falciparum 3D7 (PF3D7_0213400), sequence (Q7YTF7 1-343): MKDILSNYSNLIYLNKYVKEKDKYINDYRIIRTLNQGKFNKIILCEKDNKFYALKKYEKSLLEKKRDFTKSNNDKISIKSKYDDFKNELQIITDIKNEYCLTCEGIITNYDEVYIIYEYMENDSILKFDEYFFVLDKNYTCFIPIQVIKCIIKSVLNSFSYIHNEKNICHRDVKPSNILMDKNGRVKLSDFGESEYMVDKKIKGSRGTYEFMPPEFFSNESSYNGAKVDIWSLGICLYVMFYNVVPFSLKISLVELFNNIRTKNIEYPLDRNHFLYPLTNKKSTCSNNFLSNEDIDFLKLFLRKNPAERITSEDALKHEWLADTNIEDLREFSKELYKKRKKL
# L-lactate dehydrogenase (Plasmodium falciparum (isolate CDC / Honduras)), sequence (Q27743 whole entry, looked up): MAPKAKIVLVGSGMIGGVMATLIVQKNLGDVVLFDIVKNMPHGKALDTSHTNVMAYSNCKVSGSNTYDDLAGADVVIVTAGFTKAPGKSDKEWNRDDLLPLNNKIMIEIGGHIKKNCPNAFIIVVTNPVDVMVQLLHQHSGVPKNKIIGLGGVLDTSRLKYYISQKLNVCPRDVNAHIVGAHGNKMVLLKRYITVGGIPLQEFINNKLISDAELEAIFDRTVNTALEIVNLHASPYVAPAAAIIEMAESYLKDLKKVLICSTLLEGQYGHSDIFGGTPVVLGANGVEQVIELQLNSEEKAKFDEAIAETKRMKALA
Structure (SMILES),growth inhibition [1],inhibition [2],inhibition [3],growth inhibition [4],outcome [5],outcome [6],outcome [7],outcome [8]
CC(C)c1ccc(NC(=O)c2ccc(CN3CCCN(Cc4cccc(O)c4)CC3)cc2)cc1,58% (active),51% (active),-4%,100% (active),inactive,inactive,inactive,inactive
NC1CCCN(Cc2cccc(-c3ccc(-c4nc5ccc(F)cc5[nH]4)cc3)c2)C1 (stereo not given),99% (active),40%,-3%,101% (active),inactive,inactive,inactive,inactive
CN1CCC(C(=O)N(Cc2ccc(-c3ccc(CNCCc4ccc(S(C)(=O)=O)cc4)cn3)cc2)Cc2cccc(F)c2)CC1,90% (active),10%,-4%,98% (active),inactive,inactive,inactive,inactive
Clc1ccc(-c2cc(-c3csc(Nc4ccncc4)n3)on2)cc1,99% (active),1%,3%,100% (active),inactive,inactive,inactive,inactive
Cc1ccc(CN2CCCN(Cc3cccc(NC(=O)c4ccc(Cl)c(Cl)c4)c3)CC2)cc1,18%,32%,-1%,96% (active),inactive,inactive,inactive,inactive
Cc1ccc(C)c(S(=O)(=O)NCC2CCN(Cc3ccc(O)cc3)CC2)c1,57% (active),16%,-6%,87% (active),inactive,inactive,inactive,inactive
NS(=O)(=O)NCCCN1CCN(c2ccccc2)CC1,73% (active),2%,-2%,90% (active),inactive,inactive,inactive,inactive
Cc1cc(=O)c(-c2ccc(Sc3ccc(Cl)cc3)cc2)c(C)[nH]1,84% (active),-3%,-7%,92% (active),inactive,inactive,inactive,inactive
Cc1noc(C)c1C(=O)N1CCCC(c2[nH]c3c(C)cccc3c2-c2ccncc2)C1 (stereo not given),101% (active),16%,6%,102% (active),inactive,inactive,inactive,inactive
O=C(C=Cc1ccc(Cl)c(Cl)c1)NCCCCCN1CCCC(CCCNS(=O)(=O)c2cccc(C(F)(F)F)c2)C1 (stereo not given),33%,81% (active),-3%,94% (active),inactive,inactive,inactive,inactive
Cn1nccc1C(=O)NCCNCc1ccc(-c2ccc(-c3nc4ccc(F)cc4[nH]3)cc2)cc1,98% (active),28%,-5%,101% (active),inactive,inactive,inactive,inactive
ON=C1c2cc(OCCN3CCCCC3)c(Cl)cc2-c2cc(Cl)c(OCCN3CCCCC3)cc21,98% (active),99% (active),5%,97% (active),inactive,inactive,inactive,inactive
Cc1nc(-c2nc(NCc3ccc4c(c3)OCO4)ncc2-c2ccsc2)sc1C,77% (active),7%,-6%,97% (active),inactive,inactive,inactive,inactive
CCN(CC)CCNc1ccnc2[nH]c3ccc(I)cc3c12,95% (active),14%,-1%,100% (active),inactive,inactive,inactive,inactive
N#Cc1ccc(N2CCN(Cc3cccc(-c4ccc(-c5nc6ccccc6[nH]5)cc4)c3)CC2)nc1,40%,45%,-1%,89% (active),inactive,inactive,inactive,inactive
O=[N+]([O-])c1cccc(CNCC2CCC(CNCc3cccc([N+](=O)[O-])c3)CC2)c1 (stereo not given),76% (active),39%,-1%,100% (active),inactive,inactive,inactive,inactive
CCN1CCC(N(CCCCCCCCc2ccc(C(F)(F)F)cc2)C(=O)Cn2c(CCc3cccc(F)c3F)cc(=O)c3ccccc32)CC1,65% (active),89% (active),2%,88% (active),inactive,inactive,inactive,inactive
NC(=O)c1ccc(NC(=O)CN(Cc2ccc(Cl)cc2)S(=O)(=O)c2ccccc2)cc1,75% (active),2%,6%,90% (active),inactive,inactive,inactive,inactive
O=C(N[C@@H](Cc1ccccc1)C(=O)NC1CCCCCC1)c1ccc(O)c(-c2cccc(C(F)(F)F)c2)c1,70% (active),-10%,-1%,98% (active),inactive,inactive,inactive,inactive
CCCCCCn1c(Sc2ccc(C#N)c([N+](=O)[O-])c2)nnc1-c1ccc(OC)cc1,51% (active),19%,2%,95% (active),inactive,inactive,inactive,inactive

Structure (SMILES),growth inhibition [1],inhibition [2],inhibition [3],growth inhibition [4],outcome [5],outcome [6],outcome [7],outcome [8]
CS(=O)(=O)c1ccc(CNCc2cccc(-c3ccc(-c4nc5ccc(C(F)(F)F)cc5[nH]4)cc3)c2)cc1,96% (active),31%,4%,101% (active),inactive,inactive,inactive,inactive
O=C(NC1CCCCC1)N(Cc1ccc(-c2cccc(CNC3CCCC3)c2)cc1)C1CCN(Cc2ccccc2)CC1,59% (active),52% (active),3%,95% (active),inactive,inactive,inactive,inactive
Cc1c(-c2ccc3c(c2)C(NCCCN2CCCCC2)CC3)cnc(N)c1C (stereo not given),3%,4%,-3%,97% (active),inactive,inactive,inactive,inactive
O=C(NCc1ccc(Cl)c(Cl)c1)c1ccc(C2CCN(Cc3ccc4nc[nH]c4c3)CC2)cc1,31%,1%,-1%,100% (active),inactive,inactive,inactive,inactive
CCCCCCNc1cc(C)nc(/N=C(\N)Nc2cccc(C(F)(F)F)c2)n1,100% (active),44%,-2%,100% (active),inactive,inactive,inactive,inactive
O=C(/C=C/c1ccc(Cl)c(Cl)c1)NCCCCCCN1CCN(C(=O)Nc2cccc(Cl)c2)CC1,2%,33%,-3%,85% (active),inactive,inactive,inactive,inactive
Cc1cccc(Cn2c(Cc3ccccc3)nnc2Sc2ccc([N+](=O)[O-])c(C#N)c2)c1,3%,17%,-2%,91% (active),inactive,inactive,inactive,inactive
O=C(Nc1ccc(OC2CCN(Cc3ccsc3)C2)c(Cl)c1)c1cccs1 (stereo not given),87% (active),-1%,-5%,91% (active),inactive,inactive,inactive,inactive
CC(C)Cc1nc2nc(N)nc(N)c2cc1C(C)C,3%,67% (active),4%,96% (active),inactive,inactive,inactive,inactive
CCCCc1ccc2[nH]cc(C(=O)OCC)c(=O)c2c1,96% (active),3%,5%,95% (active),inactive,inactive,inactive,inactive
CO/C(=C\C=C\c1cc2cc(Cl)c(Cl)cc2[nH]1)C(=O)NCCCN1CC(C)N(C)CC1C (stereo not given),73% (active),38%,-2%,92% (active),inactive,inactive,inactive,inactive
COc1cccc(C(=O)NC(c2ccc(Cl)cc2Cl)c2cc(Cl)c3cccnc3c2O)c1 (stereo not given),76% (active),37%,-8%,100% (active),inactive,inactive,inactive,inactive
CCN(CC)CCN(Cc1ccc(-c2ccc(C(F)(F)F)cc2)cc1)C(=O)Cn1c(CCc2ccc(F)cc2)nc(=O)c2sccc21,90% (active),100% (active),-3%,99% (active),inactive,inactive,inactive,inactive
CCCc1cc(N2CCC(N3CCCC3)CC2)nc(Nc2ccc(Cl)cc2)n1,9%,29%,-2%,96% (active),inactive,inactive,inactive,inactive
c1cn(-c2ccc(CNc3nccc(Nc4ccc(OCCN5CCOCC5)cc4)n3)cc2)cn1,3%,2%,-2%,100% (active),inactive,inactive,inactive,inactive
Cc1cc(C)c(NC(=O)NC2CCN(CCCCCNC(=O)/C=C/c3ccc(Cl)c(Cl)c3)CC2)c(C)c1,17%,30%,2%,103% (active),inactive,inactive,inactive,inactive
COc1ccc(F)cc1-c1cccc(CNC2CCN(CC3Cn4c(=O)ccc5ccc(F)c3c54)CC2)c1 (stereo not given),27%,46%,1%,100% (active),inactive,inactive,inactive,inactive
CCCCN1CCN(CCCCNc2c3ccccc3nc3ccccc23)CC1,5%,27%,4%,100% (active),inactive,inactive,inactive,inactive
Cc1ccc(Cc2cnc(CN3CCCCC3)c(O)c2)cc1,75% (active),4%,1%,93% (active),inactive,inactive,inactive,inactive
CN(C)CCCOc1ccc(CN2CC[C@H](NC(=O)c3ccc(Cl)c(Cl)c3)C2)c2ccccc12,97% (active),81% (active),0%,101% (active),inactive,inactive,inactive,inactive
